The results in this text go back to the supplement of paper PMC12282887.

The experiment has as its system E. coli BW25113 marRABp lux reporter. Kind of experiment: promoter activity interaction Z-score (Lux/OD deviation from empty-vector control); higher = stronger promoter induction by the compound. The procedure:
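E. coli BW25113 (wild type or ΔmarA/ΔsoxS/Δrob) carrying pTU175 luxCDABE promoter reporters was grown in LB in 384-well plates at 37°C with each of 94 compounds at 4 two-fold concentrations, in biological duplicates. Luminescence and OD600 were read every 30 min for 12 h and integrated as AUC over 8 h (0-8 h WT, 1-9 h mutants). Lux AUC was divided by OD AUC; the interaction score is the residual of a Huber robust fit of each promoter against the empty-vector control, then Z-transformed per promoter.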

Structures are written as SMILES. ± gives the standard deviation of the averaged measurements.

In the case of `COc1cc(NS(=O)(=O)c2ccc(N)cc2)ncn1` [Sulfamonomethoxine], the “promoter activity interaction Z-score” value (7 µg/ml, genetic background: wild type) worked out at 0.165 ± 0.29; the “promoter activity interaction Z-score” value (7 µg/ml, genetic background: ΔmarA) is 0.199 ± 0.22; the “promoter activity interaction Z-score” value (7 µg/ml, genetic background: Δrob) came to 0.0754 ± 0.022; the “promoter activity interaction Z-score” value (7 µg/ml, genetic background: ΔsoxS) is -0.0457 ± 0.27; the “promoter activity interaction Z-score” value (14 µg/ml, genetic background: wild type) came out at 0.419 ± 0.21; the “promoter activity interaction Z-score” value (14 µg/ml, genetic background: ΔmarA) came to 0.246 ± 0.58. Further, the “promoter activity interaction Z-score” value is -0.0243 ± 0.36 (14 µg/ml, genetic background: Δrob); -0.0217 ± 0.15 (14 µg/ml, genetic background: ΔsoxS); 0.52 ± 0.32 (28 µg/ml, genetic background: wild type); 0.729 ± 0.45 (28 µg/ml, genetic background: ΔmarA); 0.602 ± 0.038 (28 µg/ml, genetic background: Δrob); 0.101 ± 0.14 (28 µg/ml, genetic background: ΔsoxS). In addition, the “promoter activity interaction Z-score” value (56.1 µg/ml, genetic background: wild type) was determined as 1.09 ± 0.8; the “promoter activity interaction Z-score” value (56.1 µg/ml, genetic background: ΔmarA) amounted to 1.14 ± 0.16; the “promoter activity interaction Z-score” value (56.1 µg/ml, genetic background: Δrob) came out at 1.18 ± 0.4; the “promoter activity interaction Z-score” value (56.1 µg/ml, genetic background: ΔsoxS) stood at 1.04 ± 0.46.

As to `c1ccc(-c2ccccn2)nc1` [2-2-Bipyridyl], the “promoter activity interaction Z-score” value runs as follows: (9.8 µg/ml, genetic background: wild type) 0.799 ± 0.78; (9.8 µg/ml, genetic background: ΔmarA) 0.4 ± 0.48; (9.8 µg/ml, genetic background: Δrob) -0.042 ± 0.093; (9.8 µg/ml, genetic background: ΔsoxS) -0.2756 ± 0.0019; (19.5 µg/ml, genetic background: wild type) 0.288 ± 0.12; (19.5 µg/ml, genetic background: ΔmarA) 0.637 ± 0.14. Besides, the “promoter activity interaction Z-score” value reads like this: (19.5 µg/ml, genetic background: Δrob) -0.32 ± 0.14; (19.5 µg/ml, genetic background: ΔsoxS) -0.0307 ± 0.0061; (39 µg/ml, genetic background: wild type) 2.32 ± 0.13; (39 µg/ml, genetic background: ΔmarA) 2.22 ± 0.2; (39 µg/ml, genetic background: Δrob) 1.59 ± 0.24; (39 µg/ml, genetic background: ΔsoxS) 1.67 ± 0.33.

In the case of `NCCc1ccc(O)c(O)c1` [Dopamine], the “promoter activity interaction Z-score” value was 0.0994 ± 0.32 (11.9 µg/ml, genetic background: wild type); -0.339 ± 0.18 (11.9 µg/ml, genetic background: ΔmarA); -0.285 ± 0.05 (11.9 µg/ml, genetic background: Δrob); -0.021 ± 0.064 (11.9 µg/ml, genetic background: ΔsoxS); -0.265 ± 0.15 (23.7 µg/ml, genetic background: wild type); 0.159 ± 0.52 (23.7 µg/ml, genetic background: ΔmarA). Besides, the “promoter activity interaction Z-score” value was 0.121 ± 0.22 (23.7 µg/ml, genetic background: Δrob); -0.3 ± 0.046 (23.7 µg/ml, genetic background: ΔsoxS); 0.113 ± 0.12 (47.4 µg/ml, genetic background: wild type); -0.369 ± 0.073 (47.4 µg/ml, genetic background: ΔmarA); -0.155 ± 0.3 (47.4 µg/ml, genetic background: Δrob); -0.126 ± 0.099 (47.4 µg/ml, genetic background: ΔsoxS). Also, the “promoter activity interaction Z-score” value reads like this: (94.8 µg/ml, genetic background: wild type) -0.305 ± 0.37; (94.8 µg/ml, genetic background: ΔmarA) 0.217 ± 1.1; (94.8 µg/ml, genetic background: Δrob) -0.642 ± 0.091; (94.8 µg/ml, genetic background: ΔsoxS) -0.61 ± 0.21.
